For part of these data: Measured potencies and affinities stand elsewhere.
How the values were obtained:
Design in all cases: scale not given: direction of the effect not stated beside the values
[1] = target: Protein translocase subunit SecA (Escherichia coli (strain K12)) (UniProt P10408); assay: Assay to Identify E. coli SecA ATPase Inhibitors; assay type: functional; conditions: 30 µM
[2] = target: T1, Ubiquitin-activating enzyme e1, putative (Leishmania donovani (strain BPK282A1)) (UniProt E9BSI1); assay: Leishmania donovani Ubiquitin Activating Enzyme (LdE1); assay type: functional; conditions: 30 µM
T1 sequence (whole entry): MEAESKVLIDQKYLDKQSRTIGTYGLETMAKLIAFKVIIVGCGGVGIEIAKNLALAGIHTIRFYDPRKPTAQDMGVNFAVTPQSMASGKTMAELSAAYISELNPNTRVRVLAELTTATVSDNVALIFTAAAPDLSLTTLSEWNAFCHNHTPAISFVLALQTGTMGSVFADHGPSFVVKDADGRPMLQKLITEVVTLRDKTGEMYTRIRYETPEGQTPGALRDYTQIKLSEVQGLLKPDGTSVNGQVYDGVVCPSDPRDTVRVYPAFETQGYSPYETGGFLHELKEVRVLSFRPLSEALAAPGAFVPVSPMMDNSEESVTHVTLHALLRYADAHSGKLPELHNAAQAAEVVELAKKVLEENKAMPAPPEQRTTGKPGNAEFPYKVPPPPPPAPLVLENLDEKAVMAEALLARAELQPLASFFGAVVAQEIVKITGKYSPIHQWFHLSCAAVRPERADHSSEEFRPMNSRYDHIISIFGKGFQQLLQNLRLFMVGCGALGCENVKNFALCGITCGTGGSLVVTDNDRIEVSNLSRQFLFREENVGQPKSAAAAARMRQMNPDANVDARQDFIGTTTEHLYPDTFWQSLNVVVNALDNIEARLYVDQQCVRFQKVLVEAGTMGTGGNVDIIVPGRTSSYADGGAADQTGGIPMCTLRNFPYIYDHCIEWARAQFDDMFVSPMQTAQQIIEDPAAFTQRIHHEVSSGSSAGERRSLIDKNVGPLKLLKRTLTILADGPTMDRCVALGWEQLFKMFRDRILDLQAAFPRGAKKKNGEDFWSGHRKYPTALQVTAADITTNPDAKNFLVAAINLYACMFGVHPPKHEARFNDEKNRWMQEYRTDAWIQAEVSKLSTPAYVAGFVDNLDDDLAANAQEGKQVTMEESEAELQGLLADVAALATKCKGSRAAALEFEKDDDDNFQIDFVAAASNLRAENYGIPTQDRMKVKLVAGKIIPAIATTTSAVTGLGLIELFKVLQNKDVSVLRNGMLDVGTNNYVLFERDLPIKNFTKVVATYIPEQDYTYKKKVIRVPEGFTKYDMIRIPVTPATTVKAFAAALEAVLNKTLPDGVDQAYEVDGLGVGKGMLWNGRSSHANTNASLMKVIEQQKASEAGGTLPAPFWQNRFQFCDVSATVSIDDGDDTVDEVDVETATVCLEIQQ

[3] = target: T2, Aspartate--tRNA(Asp/Asn) ligase (Mycobacterium tuberculosis (strain ATCC 25618 / H37Rv)) (UniProt P9WFW3); assay: Assay for Asp RNA synthetase-1 from Mycobacterium tuberculosis; assay type: functional; conditions: 30 µM; note: in the data most compounds retested in dose-response had high values
T2 sequence (whole entry): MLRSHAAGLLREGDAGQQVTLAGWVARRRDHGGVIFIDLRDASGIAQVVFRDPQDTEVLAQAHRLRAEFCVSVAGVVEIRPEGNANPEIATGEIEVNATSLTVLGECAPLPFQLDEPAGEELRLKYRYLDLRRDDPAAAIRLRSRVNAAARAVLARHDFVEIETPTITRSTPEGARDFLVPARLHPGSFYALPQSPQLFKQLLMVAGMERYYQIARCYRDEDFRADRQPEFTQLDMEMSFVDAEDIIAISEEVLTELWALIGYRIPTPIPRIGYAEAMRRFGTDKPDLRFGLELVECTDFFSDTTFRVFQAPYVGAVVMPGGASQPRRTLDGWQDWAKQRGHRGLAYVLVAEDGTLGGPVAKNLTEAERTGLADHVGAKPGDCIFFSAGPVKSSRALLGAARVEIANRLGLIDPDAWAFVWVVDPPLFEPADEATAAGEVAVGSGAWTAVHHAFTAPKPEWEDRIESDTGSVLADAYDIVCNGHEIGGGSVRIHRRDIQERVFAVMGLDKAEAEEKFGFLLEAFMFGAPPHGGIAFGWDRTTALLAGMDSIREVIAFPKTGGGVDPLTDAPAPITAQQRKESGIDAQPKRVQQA

[4] = target: Sialic acid-binding Ig-like lectin 9 (Homo sapiens) (UniProt Q9Y336); assay: Hs-Siglec9 ALPHAscreen SOP 20170721; conditions: 10 µM
[5] = system: Trypanosoma cruzi; assay: Trypanosoma cruzi phosphomannomutase and mannose-1-phosphate guanylyltransferase assay; assay type: functional; conditions: 10 µM
[6] = target: T3, Arginase-2, mitochondrial (Homo sapiens) (UniProt P78540); assay: in vitro enzyme assay to detect the production of urea directly proportional to the activity of Arginase II; assay type: functional; conditions: 33.3 µM; note: in the data most compounds retested in dose-response had high values
T3 sequence (whole entry): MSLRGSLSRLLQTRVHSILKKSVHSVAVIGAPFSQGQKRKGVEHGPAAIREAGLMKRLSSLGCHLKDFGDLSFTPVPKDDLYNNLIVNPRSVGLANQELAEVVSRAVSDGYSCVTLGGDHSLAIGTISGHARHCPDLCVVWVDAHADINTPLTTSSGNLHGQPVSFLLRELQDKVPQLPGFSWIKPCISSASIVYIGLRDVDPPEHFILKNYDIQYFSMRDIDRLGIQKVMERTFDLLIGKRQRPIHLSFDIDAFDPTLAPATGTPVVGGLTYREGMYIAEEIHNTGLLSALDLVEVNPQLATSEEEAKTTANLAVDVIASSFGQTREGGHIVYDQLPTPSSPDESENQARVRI

[7] = target: T4, Proteasome subunit beta (Trypanosoma cruzi) (UniProt O96673); assay: Trypanosoma cruzi proteasome chymotrypsin-like activity (TcProtChymo) assay.; note: in the data most compounds retested in dose-response had high values; assay type: functional; conditions: 9.37 µM
T4 sequence (whole entry): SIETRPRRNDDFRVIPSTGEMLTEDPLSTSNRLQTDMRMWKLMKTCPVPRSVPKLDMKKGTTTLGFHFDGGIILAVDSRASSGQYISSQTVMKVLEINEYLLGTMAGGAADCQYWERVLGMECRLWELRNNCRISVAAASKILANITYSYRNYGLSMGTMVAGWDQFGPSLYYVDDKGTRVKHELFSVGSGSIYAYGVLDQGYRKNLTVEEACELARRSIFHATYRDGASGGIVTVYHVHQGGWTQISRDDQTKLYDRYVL

[8] = species: Homo sapiens; assay: To identify inhibition of the IFN signalling (Jak-Stat) pathway via expression of an eGFP reporter gene under the control of an IFN-stimulated response element (ISRE) containing MxA promoter.; assay type: functional; conditions: 30 µM
[9] = target: Shiga toxin 2 (Escherichia coli O157:H7) (UniProt P09385+P09386); assay: E. coli 0.157:H7 Shiga Toxin SOP - stx2 screening assay; assay type: functional; conditions: 30 µM
[10] = target: T5, Tyrosyl-tRNA synthetase, putative (Trypanosoma cruzi (strain CL Brener)) (UniProt Q4DSP6); assay: Trypanosoma cruzi tyrosyl tRNA synthetase (TcYRS) _High Tyrosine SOP; assay type: functional; conditions: 30 µM; note: in the data most compounds retested in dose-response had high values
T5 sequence (whole entry): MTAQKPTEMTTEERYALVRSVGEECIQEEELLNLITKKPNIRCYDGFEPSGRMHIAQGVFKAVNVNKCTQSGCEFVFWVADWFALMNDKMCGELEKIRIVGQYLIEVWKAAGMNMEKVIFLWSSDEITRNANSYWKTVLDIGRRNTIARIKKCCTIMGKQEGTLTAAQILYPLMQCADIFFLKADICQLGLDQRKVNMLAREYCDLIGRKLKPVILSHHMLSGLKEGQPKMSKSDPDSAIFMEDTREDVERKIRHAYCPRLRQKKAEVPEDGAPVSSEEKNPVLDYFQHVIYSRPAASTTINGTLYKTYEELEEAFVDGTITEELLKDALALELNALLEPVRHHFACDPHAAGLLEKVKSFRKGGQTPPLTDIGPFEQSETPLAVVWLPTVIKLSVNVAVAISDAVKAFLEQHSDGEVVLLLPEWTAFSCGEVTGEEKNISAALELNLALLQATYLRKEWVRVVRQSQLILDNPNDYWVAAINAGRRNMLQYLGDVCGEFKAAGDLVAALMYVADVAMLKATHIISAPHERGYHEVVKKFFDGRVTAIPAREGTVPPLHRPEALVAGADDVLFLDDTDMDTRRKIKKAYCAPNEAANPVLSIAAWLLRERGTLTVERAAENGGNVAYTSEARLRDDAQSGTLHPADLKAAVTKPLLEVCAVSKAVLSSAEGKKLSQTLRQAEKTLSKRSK

[11] = target: T5, Tyrosyl-tRNA synthetase, putative (Trypanosoma cruzi (strain CL Brener)); assay: Trypanosoma cruzi tyrosyl tRNA synthetase (TcYRS) SOP; assay type: functional; conditions: 30 µM
[12] = target: Chromo domain-containing protein 1 (Saccharomyces cerevisiae (strain ATCC 204508 / S288c) (Baker's yeast)) (UniProt P32657); assay: ScCHD-1 Enzyme Inhibition Assay; assay type: functional; conditions: 30 µM; note: in the data most compounds retested in dose-response had high values
[13] = target: AMP-activated protein kinase, AMPK (Homo sapiens) (UniProt P54646+O43741+P54619+Q9UGJ0+Q9Y478+Q13131+Q9UGI9); assay: AMP-dependent Kinase enzyme assay. An in vitro enzyme assay that detects ADP turnover that is directly proportional to AMPK activity. This uses naive AMPK that is activated during the assay with MK-8722; assay type: functional; conditions: 30 µM

Sequence of Sialic acid-binding Ig-like lectin 9 (Homo sapiens) (Q9Y336 whole entry): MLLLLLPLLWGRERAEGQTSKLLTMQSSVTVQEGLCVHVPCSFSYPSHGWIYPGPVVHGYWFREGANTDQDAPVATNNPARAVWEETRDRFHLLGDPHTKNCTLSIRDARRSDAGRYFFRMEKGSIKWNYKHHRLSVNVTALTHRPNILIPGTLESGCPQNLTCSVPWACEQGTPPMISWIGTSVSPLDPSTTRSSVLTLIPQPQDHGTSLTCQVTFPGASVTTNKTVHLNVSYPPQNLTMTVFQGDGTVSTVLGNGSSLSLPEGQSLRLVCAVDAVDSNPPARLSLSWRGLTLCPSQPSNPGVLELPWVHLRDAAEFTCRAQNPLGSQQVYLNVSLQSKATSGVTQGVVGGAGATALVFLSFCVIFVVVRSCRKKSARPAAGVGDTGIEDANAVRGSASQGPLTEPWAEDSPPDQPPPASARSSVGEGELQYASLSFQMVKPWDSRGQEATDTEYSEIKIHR
Sequence of Chromo domain-containing protein 1 (Saccharomyces cerevisiae (strain ATCC 204508 / S288c) (Baker's yeast)) (P32657 whole entry, the tested form may be a part): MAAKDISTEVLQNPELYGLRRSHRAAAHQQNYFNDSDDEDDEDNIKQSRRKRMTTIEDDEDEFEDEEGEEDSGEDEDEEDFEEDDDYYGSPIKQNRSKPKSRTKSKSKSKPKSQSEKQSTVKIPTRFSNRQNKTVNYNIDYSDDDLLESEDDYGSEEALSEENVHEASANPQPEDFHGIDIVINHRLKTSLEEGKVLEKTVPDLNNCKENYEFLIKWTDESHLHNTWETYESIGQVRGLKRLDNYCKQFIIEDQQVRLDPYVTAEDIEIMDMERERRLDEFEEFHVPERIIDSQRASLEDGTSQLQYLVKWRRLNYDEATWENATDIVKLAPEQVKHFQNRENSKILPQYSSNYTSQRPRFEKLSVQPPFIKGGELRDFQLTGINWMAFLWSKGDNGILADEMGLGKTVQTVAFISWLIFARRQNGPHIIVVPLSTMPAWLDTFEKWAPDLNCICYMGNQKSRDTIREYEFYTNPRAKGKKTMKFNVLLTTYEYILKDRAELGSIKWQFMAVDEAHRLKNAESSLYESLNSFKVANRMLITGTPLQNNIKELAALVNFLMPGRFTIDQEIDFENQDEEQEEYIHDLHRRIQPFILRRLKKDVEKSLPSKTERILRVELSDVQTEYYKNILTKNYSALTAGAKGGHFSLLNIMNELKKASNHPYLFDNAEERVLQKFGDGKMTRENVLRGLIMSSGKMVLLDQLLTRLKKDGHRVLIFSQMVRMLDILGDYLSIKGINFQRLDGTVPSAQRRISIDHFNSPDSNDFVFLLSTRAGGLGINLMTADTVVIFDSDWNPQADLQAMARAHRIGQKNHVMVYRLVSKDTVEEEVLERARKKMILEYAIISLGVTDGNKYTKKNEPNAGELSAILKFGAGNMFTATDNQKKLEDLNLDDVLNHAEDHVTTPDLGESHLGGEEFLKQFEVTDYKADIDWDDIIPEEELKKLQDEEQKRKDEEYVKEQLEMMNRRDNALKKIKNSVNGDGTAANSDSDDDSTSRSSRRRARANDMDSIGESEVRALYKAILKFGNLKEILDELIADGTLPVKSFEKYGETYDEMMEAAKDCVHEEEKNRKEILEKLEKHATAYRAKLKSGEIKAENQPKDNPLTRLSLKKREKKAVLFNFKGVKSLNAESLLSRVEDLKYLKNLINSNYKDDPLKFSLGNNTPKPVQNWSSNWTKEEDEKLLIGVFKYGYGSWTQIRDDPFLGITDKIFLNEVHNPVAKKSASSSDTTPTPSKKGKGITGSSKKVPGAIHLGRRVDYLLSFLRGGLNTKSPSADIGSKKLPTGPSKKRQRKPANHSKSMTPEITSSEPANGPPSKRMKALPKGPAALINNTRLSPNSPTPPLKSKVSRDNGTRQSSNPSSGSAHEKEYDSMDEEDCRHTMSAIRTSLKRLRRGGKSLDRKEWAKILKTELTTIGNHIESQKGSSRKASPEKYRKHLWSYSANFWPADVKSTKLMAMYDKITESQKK
Sequence of Protein translocase subunit SecA (Escherichia coli (strain K12)) (P10408 whole entry): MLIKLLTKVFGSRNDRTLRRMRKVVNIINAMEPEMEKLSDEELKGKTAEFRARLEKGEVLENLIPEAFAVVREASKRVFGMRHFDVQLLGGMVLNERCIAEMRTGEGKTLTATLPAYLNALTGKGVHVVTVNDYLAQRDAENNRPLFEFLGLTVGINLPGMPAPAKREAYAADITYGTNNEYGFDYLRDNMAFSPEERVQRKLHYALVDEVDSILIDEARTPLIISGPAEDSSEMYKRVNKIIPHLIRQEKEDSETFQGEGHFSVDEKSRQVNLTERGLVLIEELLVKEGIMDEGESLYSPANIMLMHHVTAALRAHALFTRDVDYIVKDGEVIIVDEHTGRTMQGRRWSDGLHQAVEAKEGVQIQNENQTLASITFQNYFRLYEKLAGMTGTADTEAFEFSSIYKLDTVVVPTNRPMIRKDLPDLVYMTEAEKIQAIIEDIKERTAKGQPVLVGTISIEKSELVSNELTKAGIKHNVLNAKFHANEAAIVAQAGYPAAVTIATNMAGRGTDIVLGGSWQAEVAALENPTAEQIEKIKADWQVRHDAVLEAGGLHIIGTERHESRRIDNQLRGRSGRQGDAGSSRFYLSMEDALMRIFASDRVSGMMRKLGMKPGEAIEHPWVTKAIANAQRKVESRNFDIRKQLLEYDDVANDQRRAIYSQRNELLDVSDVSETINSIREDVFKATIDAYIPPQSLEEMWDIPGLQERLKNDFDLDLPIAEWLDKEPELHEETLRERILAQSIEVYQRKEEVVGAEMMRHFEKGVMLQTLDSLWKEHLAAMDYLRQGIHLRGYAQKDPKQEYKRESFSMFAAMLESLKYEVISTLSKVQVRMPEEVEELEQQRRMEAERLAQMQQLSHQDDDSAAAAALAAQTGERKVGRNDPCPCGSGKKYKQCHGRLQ

SMILES | Percent Effect [1] [%] | Percent Effect [2] [%] | Percent Effect [3] [%] | Percent Effect [4] [%] | Percent Effect [5] [%] | Percent Effect [6] [%] | Percent Effect [7] [%] | Percent Effect [8] [%] | Percent Effect [9] [%] | Percent Effect [10] [%] | Percent Effect [11] [%] | Percent Effect [12] [%] | Percent Effect [13] [%]
COCCNC(=O)c1cn(C(C)(C)C)c2ncccc12 | 107 | 6.67 | 2.31 | -7.99 | 0.197 | 6.2 | 11 | 3.2 | 4 | 0 | 10 | -17.6 | –
COCCN1C[C@@H]2CN(Cc3cccc(C)n3)C[C@@H]2C1=O | -2.33 | -1.3 | 1.39 | 0.23 | -24.2 | 2.28 | 16.1 | 1.2 | -2.04 | 7.73 | 12.5 | -8.2 | –
COc1ccc(C(=O)C2CCCN(Cc3ccncc3)C2)c(OC)c1 (configuration not stated) | -6.33 | 5.41 | -0.276 | 12.6 | 5.33 | 15 | 5.31 | 10.7 | 11 | 5.85 | 12.2 | 83.7 | –
Cc1cccc(CN2C(=O)C[C@H]3[C@@H]2CCN3Cc2ccccn2)n1 | 0.959 | 22.1 | 3.98 | -1.08 | -1.13 | -1.83 | 12.8 | -7.67 | -19.3 | -0.966 | 20 | -6.04 | –
Cc1cccc(CN2CC[C@H]3[C@H]2CCN3Cc2cnn(C)c2)n1 | -6.02 | 3.9 | -3.89 | 2.88 | 0.75 | -0.457 | -2.15 | 34 | -8.6 | -1.93 | -10 | 1.01 | –
COCCN1CCN(Cc2ccncc2)[C@H]2CS(=O)(=O)C[C@H]21 | -10.2 | 10.8 | -1.29 | 17.6 | 6.3 | 16.4 | 5.99 | 6.91 | 11.1 | 4.79 | 14.6 | -4.57 | –
CNCCc1nc2cc(F)ccc2[nH]1 | -3.21 | 0 | 5.99 | -3.69 | -6.13 | 5.21 | 5.23 | 4.18 | – | -4.92 | -8.64 | -3.45 | -8.1
CNCCc1nc2cc(Cl)ccc2[nH]1 | -7.19 | 0 | 0.126 | -5.75 | -7.11 | -3.65 | 5.58 | 5.87 | – | -4.92 | -6.17 | 0.639 | 1.26
CN1CCN(Cc2ccoc2)Cc2cccnc21 | -4.57 | -14.3 | 3.07 | -3.94 | -5.16 | 4.45 | -0.265 | 0.714 | -8.68 | 5.79 | -15.4 | 3.94 | –
c1cnc(N2CCC3(COCCN(CC4CC4)C3)C2)nc1 (configuration not stated) | -1.87 | 3.9 | 6.45 | -2.75 | -3.21 | 0 | 14.2 | -5.95 | 3.4 | 3.68 | 10.3 | -1.41 | –
O=C(Cc1ccc(-n2cccn2)cc1)N1CCN2CCCCC2C1 (configuration not stated) | -4.18 | -10.7 | -7.19 | 2.63 | -5.42 | 3.55 | 9.58 | 0.299 | -24.9 | 1.58 | 5.13 | -13.6 | –
